According to PubChem BioAssay (Tox21):
Where “and” joins values, the source holds several entries; their conditions need not be identical. Identical values can stand only once. Results filed as inconclusive are left out. A call without a number means that no potency is given here. Calls of active or inactive are those of the source. The call rests on the fitted dose curve; in most records, active means well fitted cell-killing curve with a large enough effect in the repeat runs; inconclusive means weak or mixed curves, or effect the other way; inactive means no such curve, though single readings can be large or run the other way.

Test: qHTS assay for identifying genotoxic compounds that show differential cytotoxicity against isogenic chicken DT40 cell lines with known DNA damage response pathways - Rev3 mutant cell line (AID 743014); further: nearly all actives have a fitted effect of over 55% in size
Conditions: chicken DT40 Rev3-/- viability, CellTiter-Glo, 40 h; series mostly up to 68.4 µM
Excerpt: National Center for Advancing Translational Sciences [NCATS]
NIH Chemical Genomics Center [NCGC]
U.S. Environmental Protection Agency [EPA]
National Institutes of Environmental Health Sciences [NIEHS]
National Toxicology Program [NTP]
U.S. Food and Drug Administration [FDA]
DNA repair pathways play a critical role in cellular homeostasis by repairing DNA damage induced by endogenous processes and xenobiotics. Isogenic chicken DT40 cell lines deficient in different DNA repair pathways can be used to identify genotoxic compounds and aid in characterizing the nature of the DNA damage induced. Two DNA repair-deficient cell lines with disrupted genes, Rad54/Ku70 or Rev3, were used to screen the Tox21 10K compound library. Possible genotoxicity was based on the presence of a significant increase in cytotoxicity in one or more of the DNA repair-deficient cell lines compared to that observed in the parental DNA repair-proficient cell line. CellTiter Glo viability assay (Promega, Madison, WI) was used to measure cell viability in these cells after compound treatment. This assay includes the data from the Rev3 mutant cell line.
Tox21 Assay Protocol Summary:
300 DT40 mutant cells in 5 uL/well were dispensed into white, solid-bottom 1536-well plates using a Multidrop Combi (ThermoFisher Scientific, Waltham, MA) dispenser. After the assay plates were incubated at 37 C/5% CO2 for approximately 0.5 hour, 23 nL of compounds dissolved in DMSO, positive controls or DMSO only was transferred into the assay plate by a pintool work station (Kalypsys, San Diego, CA). The assay plates were incubated at 37 C/5% CO2 for 40 hours. After 5 uL per well of CellTiter-Glo reagent was added into each well of the assay plates, the plates were incubated for 30 min at room temperature and the luminescence intensity of the plates was measured using a ViewLux (PerkinElmer, Shelton, CT) plate reader.
Potency means the concentration at half of the fitted maximal effect.

SMILES	Potency
CCCCCCCCCCOc1cc2c(=O)c(C(=O)OCC)c[nH]c2cc1OCC	inactive
C[N+]1(C)CCCC(OC(=O)C(O)(c2ccccc2)c2ccccc2)C1 (stereo not given)	inactive
CC1=CCC(O)(C(C)C)CC1 (stereo not given)	inactive
CC(C)(C)C(=O)c1ccccc1	inactive
C=CCOCC(O)CO (stereo not given)	inactive
O=C(c1ccccc1)C1(O)CCCCC1	inactive
c1ccc(CCc2ccccc2)cc1	inactive
CCCCS(=O)(=O)N[C@@H](Cc1ccc(OCCCCC2CCNCC2)cc1)C(=O)O	inactive
O=Cc1cccc(Br)c1	inactive
CN(C)CCN(C)CCN(C)C	inactive
O=S(=O)(O)c1cccc2c(S(=O)(=O)O)cccc12	inactive
O=C(O)CNC(=O)c1ccccc1	inactive
CCCCCCC1CCC(=O)O1 (stereo not given)	inactive
Cc1nc2ccc(CN(C)c3ccc(C(=O)N[C@@H](CCC(=O)O)C(=O)O)s3)cc2c(=O)[nH]1	2.7 nM (active) and 5.3 nM (active)
CN1CCN(c2cc3c(nn2)Oc2ccccc2N3C)CC1	inactive
CCN(Cc1ccccc1)c1ccccc1	inactive
CN1[C@@H]2CC[C@H]1CC(OC(=O)C(O)c1ccccc1)C2 (stereo not given in full)	inactive
CCN(C=O)CC	inactive
CCCCCC(C)N (stereo not given)	inactive
CC(=O)c1ccccc1[N+](=O)[O-]	inactive

SMILES	Potency
CC(=O)O[C@@]12CO[C@@H]1C[C@H](O)[C@@]1(C)C(=O)[C@H](O)C3=C(C)[C@@H](OC(=O)[C@H](O)[C@@H](NC(=O)OC(C)(C)C)c4ccccc4)C[C@@](O)([C@@H](OC(=O)c4ccccc4)[C@H]21)C3(C)C	1.7 nM (active) and 1.9 nM (active)
CC(C(=O)O)c1cccc(Oc2ccccc2)c1 (stereo not given)	inactive
CC1=NS(=O)(=O)c2cc(Cl)ccc2N1	inactive
CC(C)C[C@@H](N)C(=O)O	inactive
O=C(CO)[C@@H](O)[C@H](O)[C@@H](O)CO	inactive
CCC1C(=O)OCC1Cc1cncn1C (stereo not given)	inactive
c1ccc(Cc2ccccc2)cc1	inactive
FB(F)F	inactive
CC(C)(C#N)Nc1nc(Cl)nc(NC2CC2)n1	inactive
CC(=O)c1cnccn1	inactive
CCCCCCCCCCCCCCCCCCO	inactive
CCCCCC(=O)OCCc1ccccc1	inactive
CC(=O)C1CCCCC1=O (stereo not given)	inactive
CCN1CCOCC1	inactive
Cc1ccc(C(=O)Nc2ccc(S(=O)(=O)O)c3cc(S(=O)(=O)O)cc(S(=O)(=O)O)c23)cc1NC(=O)c1cccc(NC(=O)Nc2cccc(C(=O)Nc3cc(C(=O)Nc4ccc(S(=O)(=O)O)c5cc(S(=O)(=O)O)cc(S(=O)(=O)O)c45)ccc3C)c2)c1	inactive
CC/C=C\CCOC(C)OCC (stereo not given)	inactive
CN(C)CCCN(C)CCCN(C)C	inactive
CCCc1ncc(C[n+]2ccccc2C)c(N)n1	inactive
O=C1NC(=O)C2CC=CCC12 (stereo not given)	inactive
C[N+]1(CC2COC(c3ccccc3)(c3ccccc3)O2)CCCCC1 (stereo not given)	29.8 µM (active)
